This is an account of results in PubChem BioAssay AID1240 (Sanford-Burnham Center for Chemical Genomics, 2008).

Screen size: about 50,000 compounds; about 800 (1.6%) showed an effect of 50% or more. The entries come from a sample that favours strong results as a whole.

In this experiment the target is Bcl-2-like protein 10 (Homo sapiens) (UniProt Q9HD36). In words: Phenotype converters, Bcl-B/TR3 peptide binding displacement, primary biochemical FP (AID 1240).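 Further: 0% = Bcl-B with tracer peptide and DMSO and 100% = tracer peptide lacking Bcl-B.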 The following applies: GST-Bcl-B / FITC-TR3 peptide fluorescence polarization; stronger effect = higher value; compound at 3.75 mg/L. In general terms: In fluorescence polarisation assays a small probe gives low polarisation when free and higher when bound to something large.
Chain of Bcl-2-like protein 10 (Homo sapiens) (Q9HD36 whole entry, looked up): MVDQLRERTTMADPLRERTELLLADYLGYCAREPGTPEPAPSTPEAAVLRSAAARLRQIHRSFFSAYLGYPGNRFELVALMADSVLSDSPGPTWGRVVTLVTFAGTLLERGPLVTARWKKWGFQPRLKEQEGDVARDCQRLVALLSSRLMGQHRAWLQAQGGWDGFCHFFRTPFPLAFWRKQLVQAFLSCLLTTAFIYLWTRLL
For the compound `CCOC(=O)C1=C(C)N=c2s/c(=C\c3ccc(NC(C)=O)cc3)c(=O)n2C1c1ccccc1` (configuration not stated), the displacement was -24.8%.
For `CCN(CC)CCCCOc1ccc(Cl)c(C)c1`, the displacement is -10.7%.
For `CSc1ccc(/C=c2\sc3nc4ccccc4n3c2=O)cc1` the value was 7.3%; for `NC(=O)COc1ccc(/C=N/NS(=O)(=O)c2ccccc2)cc1`, 0.2%.
With `Cc1ccc(OCCn2cc(C=C3C(=O)NC(=O)NC3=O)c3ccccc32)cc1C` the figure was 79.3%; with `Fc1cccc(-c2nnc3ccc(C(F)(F)F)cn23)c1`, -17%; with `CCN(CC)c1ccc(/C=C2\C(=O)NC(=O)N(c3ccc(OC)cc3)C2=O)c(OC)c1`, 10%.
As for `O=C(O)c1cccc2c1NC(c1cccc3ccccc13)C1CC=CC21` (configuration not stated), the displacement is 25.1%.
With `N#C/C(=C/c1ccccc1)C(=O)Nc1ccc(Cl)c(Cl)c1` the figure was 1.5%.
For the compound `CC(=O)Oc1ccc(-c2cccc(C(=O)NC(CO)C(O)c3ccc([N+](=O)[O-])cc3)c2)cc1` (configuration not stated), the displacement worked out at 10.4%.
With `CN(C)CCCNC(=O)c1ccc2sc3cc(=O)c(N)cc-3nc2c1` the figure was 44.6%.
For `C=CCc1cccc2cc(C(=O)Nc3ccc(NC(C)=O)cc3)c(=O)oc12` the value was -13.3%; for `CCOC(=O)COc1ccc2cc(-c3nc4ccccc4o3)c(=O)oc2c1`, 8.8%.
With `CCC1=NN2C(=N)/C(=C/c3ccc(OC)c(OC)c3)C(=O)N=C2S1` the figure was -1.4%; with `O=C1NC(=O)N(c2ccc(Cl)cc2)C(=O)/C1=C\c1ccc(-c2ccc([N+](=O)[O-])cc2)o1`, 105%.
As to `CCCCOP(=O)(OCCCC)C(Nc1ccccc1)c1ccc(OC)cc1` (configuration not stated), the displacement was found to be 52.1%.
For `Cn1c(=O)n(C)c2cc(/C=C(\C#N)c3nn(-c4ccccc4)c(N)c3C#N)ccc21` the value was 92.9%.
For `O=C(NCc1ccccc1)c1nn2c(c1Cl)NC(c1ccc(Cl)cc1)CC2C(F)(F)F` (configuration not stated) the value was 1.1%.
For `CCOC(=O)C(Cc1cc(C)c(CC(C(=O)OCC)C(=O)OCC)cc1C)C(=O)OCC` the value was -8.7%.
Consider `Cc1ccc(C(=O)c2cccc(NC(=O)CC(C)C)c2)cc1C`, for which the displacement was determined as 12.1%.
With `O=C1NC(=Nc2cccnc2)S/C1=C\c1cccc(F)c1` the figure was 146%.
`COc1ccccc1/C=c1\sc2nc(-c3ccc(C)cc3)nn2c1=O`: the displacement stood at 61.7%.
With `Cc1ccc(-c2nc3ccccc3[nH]2)s1` the figure was 0.7%; with `CCN1C(=O)/C(=C\c2cn(CCOc3ccccc3C)c3ccccc23)SC1=S`, 127%; with `Cc1ccc(-c2csc(-c3cc4cc([N+](=O)[O-])ccc4oc3=O)n2)cc1`, -7.9%.
Turning to `CCC(C)c1ccccc1OCCn1cc(/C=C2/SC(=S)NC2=O)c2ccccc21` (configuration not stated), the displacement worked out at 128%.
For `COC(=O)C1=C(C)N(C)C(=O)/C1=C\c1ccc(C(=O)OC)cc1` the value was 16.4%; for `CC(C)(C)c1ccc(OCC(O)CS(=O)(=O)Cc2ccc(Cl)cc2)cc1` (configuration not stated), 8.5%.
With `O=c1[nH]c2ccc(Cl)cc2c(-c2ccccc2)c1N1CCOCC1` the figure was -27.7%; with `CCOc1cccc(N2C(=O)NC(=O)/C(=C\c3ccc(Sc4ccccc4)o3)C2=O)c1`, 4%.
With `COc1ccc(C2=C/C(=C/c3ccc(OC)c(OC)c3)C(=O)O2)cc1` the figure was 154%.
Consider `Cc1cccc(NC(=O)C(=O)NCc2ccco2)c1C`, for which the displacement was 11%.
For `C=CCN(CC=C)C(=O)COc1ccc(Cl)cc1` the value was -5.1%.
As to `O=C(O)CSCCCN1C(=O)c2cccc3cccc(c23)C1=O`, the displacement was 8%.
For `Fc1ccc(Nc2nc(-c3ccncc3)nc3ccccc23)cc1F` the value was 47.8%; for `Cc1cc(C)c(C=C2C(=O)c3ccccc3C2=O)cc1C`, -1.6%; for `COC(=O)c1ccc(C(=O)OC)c(NC(=O)COc2ccccc2[N+](=O)[O-])c1`, 66.9%.
Turning to `CN(C)c1ccc(/C=C/c2nc3ccccc3c(=O)n2-c2cccc3ccccc23)cc1`, the displacement was 105%.
With `COc1ccc(/C=N/NC(=O)COc2ccccc2Br)cc1` the figure was 2.6%.
`O=C(Nc1ccc(NC(=O)c2ccc([N+](=O)[O-])cc2Cl)cc1Cl)c1ccco1`: the displacement amounted to -2%.
For `CCOc1ccc(N2C(=O)S/C(=C\c3ccco3)C2=O)cc1`, the displacement amounted to 92.2%.
With `CSc1ccc(CN2CCN(C(=O)c3ccco3)CC2)cc1` the figure was -13.1%; with `CC(=O)Oc1ccc2c(C)cc(=O)oc2c1C`, -10.7%; with `Cc1ccc(C(=O)N2C(C)CCCC2C)cc1[N+](=O)[O-]` (configuration not stated), -4%.
With `COc1ccc(/C=C2N=C(/C=C/c3ccccc3)OC/2=O)cc1` the figure was 88.6%; with `COc1ccc(-n2nnnc2C(=Cc2ccc(N(C)C)cc2)c2nnnn2-c2ccc(OC)cc2)cc1`, 157%.
With `Cc1onc(-c2ccccc2Cl)c1C(=O)Nc1sc(C)c(C)c1C(=O)OC(C)C` the figure was -6.3%.
In the case of `Cc1cc(C)c2nc3s/c(=C\c4ccc(-c5cc([N+](=O)[O-])c(C)cc5C)o4)c(=O)n3c2c1`, the displacement was -20.8%.
Consider `O=C(Nc1ccc(Cl)cn1)c1ccc(-c2ccc([N+](=O)[O-])cc2)o1`, for which the displacement was 13.9%.
With `Cc1c(Nc2nc3nonc3nc2Nc2cccc(Cl)c2)c(=O)n(-c2ccccc2)n1C` the figure was 10%; with `CCC(C(=O)Nc1cc(C(=O)OC)ccc1C(=O)OC)c1ccccc1` (configuration not stated), 5%.
For `O=C(Nc1ccc2c(c1)Cc1ccccc1-2)c1cc2ccccc2o1` the value was 134%.
With `COc1ccc(-c2nnc(-c3cccc([N+](=O)[O-])c3)o2)cc1` the figure was 5.8%; with `COc1cc(C=C2C(=O)c3ccccc3C2=O)ccc1OCc1ccc(F)cc1`, 88.7%; with `CCCOc1ccc(N2C(=O)CC(NCc3cccnc3)C2=O)cc1` (configuration not stated), 1.7%.
For `Cc1cc2c(nc3s/c(=C/c4ccccc4)c(=O)n32)c(Br)c1C`, the displacement stood at -4.6%.
For `CCOc1ccc(Br)cc1/C=C(\C#N)c1nc2ccc(C)cc2[nH]1` the value was 72.9%.
For `C=CCN1C(=O)/C(=C\c2ccc3c(c2)OCO3)C(=O)NC1=S` the value was 4.4%.
For `CCC1=NN2C(=N)/C(=C/c3ccc(-c4ccccc4C(=O)OC)o3)C(=O)N=C2S1`, the displacement stood at 3.5%.
Turning to `CN(C)c1ccc(C(O)C(C)(O)c2nc3ccccc3n2C)cc1` (configuration not stated), the displacement was found to be 6.1%.
As for `COC(=O)c1cccc(S(=O)(=O)N2CCOCC2)c1`, the displacement was -16%.
With `O=C(COc1ccccc1[N+](=O)[O-])Nc1ccc2oc(-c3ccccc3Br)nc2c1`, the displacement came out at 5.2%.
For the compound `CCOc1ccc(NC2=C(Cl)C(=O)N(c3cccc(Cl)c3Cl)C2=O)cc1`, the displacement was 16.3%.
For `O=C(N/N=C/c1ccc(O)c(O)c1)c1cccc(F)c1` the value was -6.6%.
In the case of `Cc1ccc(C)c(N2C(=O)C3C4C=CC(C4=C4CCCC4)C3C2=O)c1` (configuration not stated), the displacement is 3.8%.
With `Clc1ccc(CN2CCN(/N=C/c3ccc(Br)s3)CC2)cc1` the figure was 14.6%; with `N#Cc1c(NCc2ccccc2)ncc2c1Nc1ccccc1C2`, 112%.
With `O=C(NC(=S)Nc1ccccc1)c1ccccc1` the figure was 4.7%; with `CCOC(=O)c1ccc(N/C=C/C(=O)c2cccs2)cc1`, 14.1%.
For `Cc1ccsc1/C=c1\sc2nc3ccccc3n2c1=O` the value was -8.5%.
In the case of `O=C(COc1ccc(Cl)cc1Cl)Nc1ccc(Br)c(Cl)c1`, the displacement is -5.5%.
With `O=C(COc1ccc(Cl)cc1Cl)Nc1ccc2c(c1)OCO2` the figure was 3.3%.
With `O=[N+]([O-])c1ccccc1N[C@H]1O[C@H](CO)[C@@H](O)[C@@H]1O` the figure was 6%; with `O=c1c2c(nc3cc(-c4cccc(Cl)c4)[nH]n13)CCS2`, 34.8%; with `O=C(/C=C/c1ccc(-c2cccc([N+](=O)[O-])c2)o1)Nc1ccc(Cl)cc1`, 4.5%.
For `CC(C)(C)c1csc(N/N=C/c2ccccn2)n1` the value was -6.6%; for `Cc1ccc(C(=O)Nc2ccccc2C(=O)NC(Cc2c[nH]c3ccccc23)C(=O)O)cc1` (configuration not stated), 7.1%.
For the compound `O=C(CCCN1C(=O)/C(=C/c2ccccc2)SC1=S)Nc1nccs1`, the displacement is 11.2%.
In the case of `CC(=O)Nc1ccc(Nc2nc3ccccc3nc2NS(=O)(=O)c2ccc(Cl)cc2)cc1`, the displacement worked out at -12.5%.
`Cc1cc(C=C2C(=O)NC(=O)NC2=O)c(-c2ccccc2)n1-c1ccccc1`: the displacement was determined as 150%.
With `c1ccc(-c2cc(-c3cc(-c4ccccc4)on3)no2)cc1` the figure was 2.6%; with `COc1cccc(C(=O)Nc2cc(-c3nc4ccccc4o3)ccc2OC)c1`, -29.6%; with `CC(=O)Oc1cc2ccccc2cc1O`, 3.9%.
On to `Cc1nc(C)c(/C(O)=C/c2nc3ccccc3oc2=O)s1`, for which the displacement is -1.1%.
For `COc1cc(C=C2C(=O)N(C)C(=O)N(C)C2=O)ccc1OCCOc1ccc([N+](=O)[O-])cc1` the value was 26.1%.
With `CC1S/C(=N/N=C/c2ccccc2Cl)NC1=O` (configuration not stated) the figure was 1.2%; with `C/C(=N\NC(=O)c1cc(C23CC4CC(CC(C4)C2)C3)[nH]n1)c1ccc(N)cc1`, -8.7%.
With `COc1cc(NC(=O)c2cc(-c3cccs3)nc3ccccc23)c(OC)cc1Cl` the figure was 55.2%.
`CCOc1cc(/C=C2/SC(=S)N(C)C2=O)ccc1OC(=O)c1ccc(F)cc1`: the displacement is 13.6%.
Consider `COc1ccc(/C=C2\SC(=S)N(CCCC(=O)Nc3c(C)n(C)n(-c4ccccc4)c3=O)C2=O)cc1`, for which the displacement was found to be 120%.
With `COC(=O)C1=C(C)N(c2ccc(Cl)cc2)/C(=C\c2ccc(OCC(=O)Nc3ccccc3OC)cc2)C1=O` the figure was 10.4%.
For `O=C1C2CCCCC2C(=O)N1CC(=O)N1c2ccccc2Sc2ccc(C(F)(F)F)cc21` (configuration not stated) the value was -14.3%; for `O=c1n(Cc2ccccc2Cl)c2cc(N3CCOCC3)c([N+](=O)[O-])cc2n1Cc1ccccc1Cl`, -9.7%; for `O=C1c2ccccc2C(=O)c2c(NC(=O)C3CC4CCC3C4)cccc21` (configuration not stated), -7.7%.
With `O=C1/C(=C\c2ccc3c(c2)OCO3)N=C(c2ccccc2)N1c1ccc(F)cc1` the figure was 179%; with `CCN(CC)CCNC(=O)c1ccc(Cl)c(Cl)c1`, -5.2%; with `Cc1cc(/C=C2/NC(=O)NC2=O)c(C)n1-c1ccc(N2CCOCC2)cc1`, -5.1%.
On to `S=c1n(CN2CCOCC2)nnn1-c1ccccc1`, for which the displacement was -5.3%.
In the case of `COCCOC(=O)c1c(C)oc2c1cc(NS(=O)(=O)c1ccc(F)cc1)c1ccccc12`, the displacement is 18%.
Take `COc1ccc(/C=C2\SC(=S)N(Cc3ccco3)C2=O)cc1OC`: the displacement amounted to 21.8%.
On to `CCN1C(=O)c2cccc3c(NC(=O)c4ccc(Cl)s4)ccc1c23`, for which the displacement is 11.6%.
For `COC(=O)C1=C(C)NC2=C(C(=O)c3ccccc32)C1c1ccc(-c2ccc([N+](=O)[O-])cc2Br)o1` (configuration not stated) the value was 46.9%.
`CCC1S/C(=N\N=C\c2cccc3ccccc23)NC1=O` (configuration not stated): the displacement was 127%.
For `COc1ccccc1N1C(=O)C2C(C1=O)C1C=CC2C12CC2` (configuration not stated) the value was 15.1%; for `COc1ccccc1-c1coc2cc(OC(=O)c3ccc(Cl)cc3)ccc2c1=O`, -2%.
For the compound `O=C1/C(=C/c2ccc(-c3ccc([N+](=O)[O-])cc3)o2)SC(=S)N1Cc1ccccc1`, the displacement was 9.4%.
As for `O=C(COc1ccc(Cl)cc1Br)NNC(=O)c1ccncc1`, the displacement is -4.5%.
As to `O=C(NC(=S)NC1CCSC1=O)c1ccco1` (configuration not stated), the displacement worked out at 1%.
For `COc1ccc(Br)cc1C1C(C(=O)OCCOC(C)C)=C(C)NC2=C1C(=O)CCC2` (configuration not stated) the value was -2.6%.
Consider `COc1ccccc1N1C(=O)NC(=O)/C(=C/c2c(OC)ccc3ccccc23)C1=O`, for which the displacement is 1.1%.
For the compound `O=c1c2c(nc3cc(-c4cccs4)[nH]n13)CCS2`, the displacement was determined as 75.8%.
For `C=CCc1ccccc1OCCn1cc(C=C2C(=O)NC(=O)NC2=O)c2ccccc21`, the displacement is -6.7%.
